PubChem BioAssay AID489043 (National Center for Advancing Translational Sciences (NCATS), 2010)
Records with an inconclusive call do not appear. The source made the active and inactive calls. The call rests on the fitted dose curve; in most records, active means well fitted activation curve with a large enough effect; inconclusive means small, poorly fitted or top-dose-only effect; inactive means flat fitted curve, though single readings scatter.

Molecular target: Relaxin receptor 2 (Homo sapiens) (UniProt Q8WXD0)
Sequence (Q8WXD0 whole entry, looked up): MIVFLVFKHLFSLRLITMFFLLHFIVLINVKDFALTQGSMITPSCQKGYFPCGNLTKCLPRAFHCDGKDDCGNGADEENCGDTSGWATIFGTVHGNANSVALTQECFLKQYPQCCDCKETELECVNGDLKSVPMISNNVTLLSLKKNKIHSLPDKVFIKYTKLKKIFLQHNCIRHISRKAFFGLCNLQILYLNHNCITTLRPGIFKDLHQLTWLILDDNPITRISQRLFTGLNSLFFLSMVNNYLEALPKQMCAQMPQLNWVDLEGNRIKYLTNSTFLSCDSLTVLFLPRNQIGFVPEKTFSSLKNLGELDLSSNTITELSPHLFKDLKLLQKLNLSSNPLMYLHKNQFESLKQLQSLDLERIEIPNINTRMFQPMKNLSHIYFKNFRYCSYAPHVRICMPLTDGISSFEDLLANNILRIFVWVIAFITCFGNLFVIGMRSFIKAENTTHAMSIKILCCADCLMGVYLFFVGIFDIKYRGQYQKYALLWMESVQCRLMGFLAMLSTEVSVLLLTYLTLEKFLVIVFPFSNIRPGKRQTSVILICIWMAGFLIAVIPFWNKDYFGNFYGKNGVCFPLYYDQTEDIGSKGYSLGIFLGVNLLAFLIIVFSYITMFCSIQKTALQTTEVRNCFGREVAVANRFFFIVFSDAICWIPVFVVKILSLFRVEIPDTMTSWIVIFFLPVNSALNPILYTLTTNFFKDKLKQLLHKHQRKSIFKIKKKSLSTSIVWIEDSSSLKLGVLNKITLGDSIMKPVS
Assay: qHTS Assay for Agonists of the Relaxin Receptor RXFP1: RXFP2 Hit Validation; further: nearly all actives have a fitted effect of over 65% in size
Conditions: HEK293 RXFP2 cAMP TR-FRET, 30 min; series mostly up to 115 µM
Outline: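 Selectivity counter-assay for cAMP accumulation: RXFP2-HEK293 cells given compounds with Ro 20174 for 30 min at 37C, then lysed for TR-FRET cAMP detection. Data scaled to 29 nM porcine relaxin (100%); Hill-equation EC50.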
Potency means the concentration at half of the fitted maximal effect.

Potency, active:
CN1C(=O)c2ccc(C(=O)Nc3ccc(Br)cn3)cc2C1=O 21.8 µM
Cc1ccc(-n2nnc3c(=O)n(CC(=O)NCC4CCCO4)cnc32)cc1 (stereo not drawn) 30.9 µM
NC(=S)c1cc2ccc(O)cc2oc1=O 4.88 µM
N#CCCSc1ncnc2c1oc1ccccc12 19.4 µM
O=C(OCc1nc2ccsc2c(=O)[nH]1)c1cccc(S(=O)(=O)N2CCOCC2)c1 34.6 µM
Cc1nc2scc(C)n2c(=O)c1S(=O)(=O)N1CCN(c2ccccn2)CC1 30.9 µM
CCCC(=O)Nc1ncnc2c1ncn2[C@@H]1O[C@@H]2COP(=O)(O)O[C@H]2[C@H]1OC(=O)CCC 1.38 µM
COc1ccc(Cl)cc1-c1n[nH]c(=S)o1 4.88 µM
COC(=O)c1nc2ccc(N3CCOCC3)cc2c(C)c1C(=O)OC 38.9 µM
CCN(CC)S(=O)(=O)c1ccc(C)c(NC(=O)Cn2cnc3cc([N+](=O)[O-])ccc3c2=O)c1 30.9 µM
CCn1c(SCC(=O)Nc2ccc(NC(C)=O)cc2)nc2c1c(=O)n(C)c(=O)n2C 27.5 µM
N#Cc1c(N)nc(SCC(=O)C23CC4CC(CC(C4)C2)C3)c(C#N)c1-c1ccc(Cl)cc1 12.3 µM
Cn1c2ccccc2c2nnc(SCC(=O)Nc3cccc(C(=O)O)c3)nc21 30.9 µM
CCCC(=O)Nc1ncnc2c1ncn2[C@@H]1O[C@@H]2OP(=O)(O)OC[C@H]2[C@H]1OC(=O)CCC 0.868 µM
CC(=O)Nc1ccc(S(=O)(=O)NCc2cc(=O)n(C)c(=O)n2C)cc1 30.9 µM
COc1ccc(C(=O)Nc2ccc(Cl)cc2C(=O)NCc2ccco2)cc1 42.1 µM
Cc1cc(C(=O)COC(=O)Cn2cnc3c2c(=O)n(C)c(=O)n3C)c(C)n1C 15.5 µM
O=[N+]([O-])c1cc2c(c(CSc3nnc4ccccn34)c1)OCOC2 11 µM
CC(C)Oc1ccc(S(=O)(=O)N2CCOCC2)cc1NC(=O)c1cc([N+](=O)[O-])ccc1N1CCOCC1 29.8 µM
CC1(C)O[C@@H]2[C@H](O1)[C@@H](COS(=O)(=O)O)O[C@H]2n1cnc2c(N)ncnc21 6.15 µM

Potency, inactive:
O=C(Nc1ccccc1C(=O)NC1CCCCC1)c1ccco1
O=C(Nc1ccccc1C(=O)NCc1ccc(Cl)cc1)c1ccco1
O=C(O)c1cccc(CSc2nnc(Cc3ccccc3)o2)c1
O=C(Nc1ccccc1C(=O)NCCc1ccc(O)cc1)c1ccco1
CC(C)n1cnc2c(N(C)c3cccc(Cl)c3)nc(N(CCO)CCO)nc21
O=C(O)c1ccc(CN2C(=O)c3ccc(C(=O)O)cc3C2=O)cc1
Cc1ccc2cc(CN(C(=O)c3cccs3)c3ccccc3)c(=O)[nH]c2c1
CCN(CC)CCCN1C=C2C(=O)C(C)(OC(=O)C3CCCC3)C(=O)C=C2C=C1c1ccsc1 (stereo not drawn)
COc1ccc(NC(=O)CSc2nc(-c3ccc(C)cc3)cc(C(F)(F)F)c2C#N)cc1
Cc1cccc(-c2nnc(SCC(=O)NC3CC3)n2C)c1
O=C(Nc1ccccc1C(=O)NCCN1CCOCC1)c1ccco1
O=C(Nc1ccccc1C(=O)NCc1ccccc1)c1ccco1
COC(=O)[C@@H]1C[C@@]2(O)[C@H](O)[C@H](O)[C@H](O)C[C@H]2N1Cc1cc(F)ccc1F
